Source: PubChem BioAssay AID1063 (University of Pittsburgh Molecular Library Screening Center, 2008)
Among all 200,000 compounds or so, about 18,000 (9%) were called active. No stated cut-off is given here; in the data, active means inhibition above about 50%; inactive means the rest. The full list was thinned out, with actives kept by preference. Where a SMILES comes first, the peptide text is derived from it. The star is where a group is joined. OPac = O=C(CO*)c1ccccc1; Bz = O=C(c1ccccc1)*

Assay: Leishmania major promastigote growth inhibition, primary screen (AID 1063);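 further: promastigotes grown with compound for 44 hours at 28 °C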
Conditions: Leishmania major promastigotes, resazurin fluorescence viability; at 10 µM; hits give high values

| SMILES | inhibition |
| --- | --- |
| FC(F)(F)c1cccc(Cc2noc(CN3CCC(N4CCCCC4)CC3)n2)c1 | 82.7% (active) |
| O=C(CSc1ncn[nH]1)NCc1ccc2c(c1)OCO2 | -2.48% (inactive) |
| COC(=O)CSc1ncnc2c1cnn2-c1ccc(C)cc1C | 2.35% (inactive) |
| CC1CN(c2nc(-c3ccccc3)nnc2-c2ccccc2)CC(C)O1 (stereo unspecified) | 5.94% (inactive) |
| COc1cc2[nH]c(=O)n(Cc3ccc(C(=O)NC4CCN(Cc5ccccc5)CC4)cc3)c(=O)c2cc1OC | -5.05% (inactive) |
| COc1ccc2nc(Nc3nc(-c4ccncc4)cs3)sc2c1 | 7.68% (inactive) |
| CCS(=O)(=O)c1ccc(O)c(NC(=O)COc2ccc(Cl)cc2)c1 | -12.8% (inactive) |
| CC(=O)NC1=NN(C(C)=O)C(C)(c2ccc(Cl)s2)S1 (stereo unspecified) | 37.2% (inactive) |
| CCCCN(C(=O)COc1ccc(NC(C)=O)cc1)C1CCS(=O)(=O)C1 (stereo unspecified) | -9.97% (inactive) |
| CC(C)N1CCC(NC(=O)Nc2ccccc2)CC1 | -2.35% (inactive) |
| CC(C)(C)CN1CCNC(=O)C1CC(=O)NC1Cc2ccccc2C1 (stereo unspecified) | -0.33% (inactive) |
| Cc1cc(C)cc(NC(=O)COC(=O)c2cc(C)oc2C)c1 | -1.77% (inactive) |
| Cc1ccc(/C([O-])=C(/C(=S)NCc2ccco2)[n+]2ccccc2)cc1[N+](=O)[O-] | -2.58% (inactive) |
| Cc1ccc(S(=O)(=O)CCC(=O)OCc2ccccc2)cc1 | -3.07% (inactive) |
| Cn1c(C(=O)NCCCN2CCCCC2)cc2sccc21 | 74.1% (active) |
| CC(=O)Nc1ccc(OCC(O)CN2CCN(c3ccccc3Cl)CC2)cc1 (stereo unspecified) | -1.4% (inactive) |
| Cc1cc2nc(C(F)(F)F)cc(-c3cccs3)n2n1 | 2.4% (inactive) |
| CN1C(=O)/C(=C\c2cc(Br)cs2)c2ccccc21 | 13.9% (inactive) |
| O=C(/C=C/c1ccccc1)N/C(=C/c1ccccc1)C(=O)Nc1ccccc1O | 5.36% (inactive) |
| CC(=O)Nc1ccc(S(=O)(=O)Oc2ccc(/C=N/N=C3/NC(=O)C(CC(=O)O)S3)cc2)cc1 (stereo unspecified) | -13.1% (inactive) |
| COc1ccc(-c2csc(Nc3ccc(O)cc3)n2)cc1 | 23% (inactive) |

| SMILES | inhibition |
| --- | --- |
| O=C(CN(c1cccc(Cl)c1)S(=O)(=O)c1ccccc1)NN=C1CCCC1 | 12.4% (inactive) |
| CCOC(=O)CSc1nc(C)cc2c1C(=O)OC2 | 3.71% (inactive) |
| O=c1oc(-c2ccco2)nc2sc3c(c12)CCCCC3 | -6.27% (inactive) |
| CCOc1ccccc1C(=O)NCCCn1ccnc1 | 0.51% (inactive) |
| CC1(C)CC(=O)c2c(n(S(=O)(=O)c3ccccc3)c3ccc(NS(=O)(=O)c4ccccc4)cc23)C1 | 98.6% (active) |
| CS(=O)(=O)N(Cc1ccc(Cl)cc1)c1ccc(C(=O)NCCSCc2ccco2)cc1 | 53.3% (active) |
| CC1CCN(C(=S)c2cccc([N+](=O)[O-])c2)CC1 | -0.83% (inactive) |
| O=C1CN(C(=O)COC(=O)c2cnc(Cl)c(Cl)c2)c2ccccc2N1 | -5.42% (inactive) |
| COC(=O)c1ccc(CN2CCN(CCCc3ccccc3)C(CCO)C2)cc1 (stereo unspecified) | 83.9% (active) |
| CCOc1cc(/C=N/NC(=O)c2ccc(CSc3nncn3C)cc2)ccc1OCC(=O)N1CCOCC1 | -1.61% (inactive) |
| O=[N+]([O-])c1ccc(N2CCN(S(=O)(=O)c3ccc4ccccc4c3)CC2)cc1NCc1ccco1 | -0.79% (inactive) |
| CCOC(=O)N1CCN(C(=O)c2cc3c(-c4ccc(Cl)cc4)nn(C)c3s2)CC1 | 10.6% (inactive) |
| Cc1cccc2cc(CN(Cc3nnnn3Cc3ccccc3)C3CCCC3)c(=O)[nH]c12 | 36.7% (inactive) |
| OCC1(Cc2ccccc2)CCN(Cc2cc3ccccc3o2)CC1 | 84.5% (active) |
| CC(O)CN(Cc1ccc(Cl)cc1)CC(C)O (stereo unspecified) | -7.47% (inactive) |
| C=CCNC(=S)N1CCN(CCN=Cc2c(C)[nH]n(-c3ccc([N+](=O)[O-])cc3)c2=O)CC1 | -7.1% (inactive) |
| COc1ccc(NC(=S)NCCNC(C)=O)cc1 | -3.38% (inactive) |
| CCCCC(CC)CNC(=O)C(=O)C1C(=O)Nc2ccccc21 (stereo unspecified) | -2.85% (inactive) |
| COc1ccc(CN2CCCC(CNC(=O)c3ccc(F)cc3)C2)cc1OC (stereo unspecified) | 14.8% (inactive) |
| Cc1c(Br)c([N+](=O)[O-])nn1CC(=O)N1CCN(Cc2ccccc2)CC1 | 0.53% (inactive) |
| COc1cccc(NC(=O)Nc2nnc(N3CCCCC3C)s2)c1 (stereo unspecified) | 3.59% (inactive) |

| SMILES | inhibition |
| --- | --- |
| O=C1c2cccnc2C(Nc2ccc(S(=O)(=O)N3CCCCCC3)cc2)N1Cc1ccccc1 (stereo unspecified) | 54.9% (active) |
| COC(=O)C1=C(Nc2ccc(C)cc2)C=C(C)C(C(=O)OC)C1c1ccc(F)cc1 (stereo unspecified) | 52.4% (active) |
| COC(=O)c1c(NC(=O)CN2C(=O)NC(CCc3ccccc3)C2=O)sc2c1CCCCC2 (stereo unspecified) | 28.1% (inactive) |
| CCOC(=O)CSc1nnc(-c2ccc([N+](=O)[O-])cc2)o1 | -7% (inactive) |
| Cc1ccc(-c2n[nH]c(=S)n2/N=C/c2cc3c(cc2[N+](=O)[O-])OCO3)cc1 | -0.37% (inactive) |
| COc1ccc(C(=O)Nc2ccc(CN3CCOCC3)cc2)cc1 | 0.71% (inactive) |
| COC(=O)c1ccc(C2C(Oc3ccccc3C)C(=O)N2CCc2ccc(OC)c(OC)c2)cc1 (stereo unspecified) | 5.32% (inactive) |
| COc1ccc(/C=N/Nc2nc3ccccc3c(=O)[nH]2)cc1 | 36.7% (inactive) |
| CN(C)c1ccc(/C=N/NC(=O)c2ccc(Cn3cc(Br)cn3)o2)cc1 | 3.04% (inactive) |
| COc1ccc(C(C(O)C(=O)c2c[nH]c3ccccc23)N2CCN(c3ccccc3)CC2)cc1 (stereo unspecified) | 60.7% (active) |
| O=C(c1ccc(CSc2ccccc2)cc1)N1CCCCCC1 | -6.75% (inactive) |
| CCOC(=O)C1CCN(C(c2cc3cc(C)cc(C)c3[nH]c2=O)c2nnnn2C2CCCCC2)CC1 (stereo unspecified) | 88.6% (active) |
| COc1nc(N=C(N)N)nc2c(C)cccc12 | 29% (inactive) |
| CCn1c(COc2ccccc2)nnc1SCC(=O)Nc1ccc2c(c1)OCCO2 | -3.59% (inactive) |
| CC1(c2ccccc2)CC(C)(C)N(C(=O)c2cc([N+](=O)[O-])cc([N+](=O)[O-])c2)c2ccccc21 (stereo unspecified) | 99.6% (active) |
| CC(C)c1nccn1S(=O)(=O)c1cc([N+](=O)[O-])ccc1Cl | 25.1% (inactive) |
| COc1cc(/C=C/C(=O)O)cc(S(=O)(=O)Nc2ccccc2SC)c1OC | 46.9% (inactive) |
| O=C(CNC(=O)c1ccccc1)NCC(=O)OCC(=O)c1ccccc1 (Bz-Gly-Gly-OPac) | -9.69% (inactive) |
| COc1ccc(-c2nn(-c3ccccc3)cc2/C=C\C(=O)Nc2ccc(C(=O)O)cc2)cc1 | -5.87% (inactive) |
